According to the supplement of paper PMC12669032:

Columns and labels:
Test in all cases: growth AUC relative to DMSO control (median of replicates) (fraction); higher = more growth (less inhibition), active = hit call of the paper
Details in all cases: 20 µM; 24 h;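 active = AUC reduced over 20% with Padj below 0.05 in at least 2 of 3 replicates; inactive = otherwise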
[1] = test system: Akkermansia muciniphila
Summary of the method: (§1)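 Hourly OD600 readings over 24 h tracked anaerobic gut bacterial monocultures grown at 37 °C in mGAM from OD600 0.05 with 20 µM compound (1% DMSO). After the minimum OD was set to 0, area under the growth curve was normalised to the plate median of solvent-only wells, or to row and column medians on the industrial chemical plate. Values are medians of three biological replicates grown on separate days.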

[2] = test system: Bacteroides caccae
Summary of the method: as §1

[3] = test system: Bacteroides clarus
Summary of the method: as §1

[4] = test system: Bacteroides dorei
Summary of the method: as §1

[5] = test system: Bacteroides stercoris
Summary of the method: as §1

[6] = test system: Bacteroides thetaiotaomicron
Summary of the method: as §1

[7] = test system: Bacteroides uniformis
Summary of the method: as §1

[8] = test system: Bifidobacterium longum subsp. longum
Summary of the method: as §1

[9] = test system: Clostridium difficile
Summary of the method: as §1

[10] = test system: Collinsella aerofaciens
Summary of the method: as §1

Measured: growth AUC

Cc1cc(Cl)ccc1OC(C)C(=O)O (stereo not given)
inactive: [1] 0.902 | [2] 1.02 | [3] 0.996 | [4] 1 | [5] 1.01 | [6] 1.01 | [7] 1 | [8] 0.88 | [9] 1.03 | [10] 1.01

C[C@@H](Oc1ccc(Cl)cc1Cl)C(=O)O
inactive: [1] 1.14 | [2] 0.98 | [3] 1 | [4] 0.925 | [5] 1.26 | [6] 1 | [7] 0.965 | [8] 0.982 | [9] 0.949 | [10] 0.977

COCc1c(F)c(F)c(COC(=O)[C@@H]2[C@@H](C=C(Cl)Cl)C2(C)C)c(F)c1F
inactive: [1] 1.07 | [2] 0.953 | [3] 1.03 | [4] 1.01 | [5] 1.29 | [6] 1.03 | [7] 0.969 | [8] 1.03 | [9] 0.994 | [10] 1

CCOP(=S)(OCC)SCS(=O)(=O)CC
inactive: [1] 1.08 | [2] 0.96 | [3] 1.01 | [4] 0.977 | [5] 1.09 | [6] 0.996 | [7] 0.984 | [8] 0.951 | [9] 1.01 | [10] 1.02

Nc1ccc(Cc2ccc(N)c(Cl)c2)cc1Cl
inactive: [1] 0.988 | [2] 0.994 | [3] 0.981 | [4] 1.01 | [5] 0.931 | [6] 0.971 | [7] 0.968 | [8] 1.02 | [9] 1 | [10] 1

Nc1ccc(Cl)cc1Cl
inactive: [1] 1.06 | [2] 1 | [3] 1.01 | [4] 1.02 | [5] 0.97 | [6] 1.03 | [7] 0.993 | [8] 1.04 | [9] 1.03 | [10] 1.04

O=C1C[C@@H]2OCC=C3CN4CC[C@]56c7ccccc7N1[C@H]5[C@H]2[C@H]3C[C@H]46
inactive: [1] 0.985 | [2] 0.968 | [3] 0.998 | [4] 0.93 | [5] 0.898 | [6] 0.964 | [7] 1.01 | [8] 1.09 | [9] 0.972 | [10] 0.942

Nc1ccc(Cl)cc1
inactive: [1] 1.01 | [2] 1.03 | [3] 1.02 | [4] 1 | [5] 1.03 | [6] 1.05 | [7] 1.02 | [8] 1.04 | [9] 1 | [10] 0.972

C=CCN(CC=C)C(=O)C(Cl)Cl
inactive: [1] 0.976 | [2] 1.02 | [3] 1 | [4] 1.01 | [5] 1.01 | [6] 0.99 | [7] 0.985 | [8] 0.974 | [9] 0.973 | [10] 0.978

COc1c(Cl)ccc(Cl)c1Cl
inactive: [1] 1.02 | [2] 0.971 | [3] 0.985 | [4] 0.995 | [5] 1.19 | [6] 1.01 | [7] 0.99 | [8] 1.04 | [9] 1.01 | [10] 0.98

O=[N+]([O-])c1ccc(O)c([N+](=O)[O-])c1
inactive: [1] 1.07 | [2] 0.987 | [3] 0.939 | [4] 0.98 | [5] 0.867 | [6] 0.889 | [7] 0.946 | [8] 1 | [9] 0.973 | [10] 0.992

CC(C)NC(=O)N1CC(=O)N(c2cc(Cl)cc(Cl)c2)C1=O
inactive: [1] 0.919 | [2] 0.969 | [3] 0.989 | [4] 1.01 | [5] 1.1 | [6] 1.01 | [7] 0.967 | [8] 1.01 | [9] 1.04 | [10] 1.05

COP(=S)(OC)SCC(=O)N(c1ccc(Cl)cc1)C(C)C
inactive: [1] 0.942 | [2] 0.983 | [3] 0.965 | [4] 0.965 | [5] 1.03 | [6] 0.929 | [7] 0.912 | [8] 1.02 | [9] 1.01 | [10] 0.993

CCOP(=S)(OCC)Oc1nc(Cl)c(Cl)cc1Cl
inactive: [1] 0.91 | [2] 0.999 | [3] 0.95 | [4] 1.03 | [5] 1.07 | [6] 0.978 | [7] 1 | [8] 0.943 | [9] 1.01 | [10] 0.986

COP(=S)(OC)Oc1ccc([N+](=O)[O-])c(Cl)c1
inactive: [1] 1.04 | [2] 0.99 | [3] 0.973 | [4] 0.972 | [5] 0.973 | [6] 0.993 | [7] 0.943 | [8] 1.01 | [9] 0.961 | [10] 0.958

Cc1cccc(C)c1N
inactive: [1] 0.917 | [2] 1.04 | [3] 0.973 | [4] 1.01 | [5] 1.03 | [6] 1.04 | [7] 1.06 | [8] 1.04 | [9] 0.997 | [10] 0.985

CO/C=C(/C(=O)OC)c1ccccc1Oc1cc(Oc2ccccc2C#N)ncn1
inactive: [1] 1.05 | [2] 1.01 | [3] 0.967 | [4] 0.997 | [5] 0.864 | [6] 0.965 | [7] 0.914 | [8] 0.977 | [9] 0.973 | [10] 0.994

O=C(Nc1ccccc1)N(Cc1ccc(Cl)cc1)C1CCCC1
inactive: [1] 0.953 | [2] 0.983 | [3] 0.991 | [4] 0.991 | [5] 0.972 | [6] 0.964 | [7] 0.969 | [8] 1.02 | [9] 1.03 | [10] 0.98

Nc1nc(N)nc(Cl)n1
inactive: [1] 1.01 | [2] 1.05 | [3] 1.02 | [4] 1.01 | [5] 1.16 | [6] 1.01 | [7] 1.02 | [8] 1.01 | [9] 1.03 | [10] 0.992

N#Cc1cc(I)c(O)c(I)c1
inactive: [1] 0.914 | [2] 0.802 | [4] 0.776 | [5] 0.939 | [6] 0.919 | [8] 0.941 | [9] 0.919 | [10] 1.04
active: [3] 0.76 | [7] 0.799

CCOC(=O)CC(SP(=O)(OC)OC)C(=O)OCC (stereo not given)
inactive: [1] 1.24 | [2] 0.989 | [3] 0.992 | [4] 0.919 | [5] 0.976 | [6] 1.01 | [7] 0.972 | [8] 0.996 | [9] 0.952 | [10] 0.973

CC[C@H](C)[C@H]1O[C@]2(C=C[C@@H]1C)C[C@@H]1C[C@@H](C/C=C(\C)[C@@H](O[C@H]3C[C@H](OC)[C@@H](O[C@H]4C[C@H](OC)[C@@H](NC)[C@H](C)O4)[C@H](C)O3)[C@@H](C)/C=C/C=C3\CO[C@@H]4[C@H](O)C(C)=C[C@@H](C(=O)O1)[C@]34O)O2.O=C(O)c1ccccc1
active: [2] 0.0357 | [3] 0.264 | [4] 0.0271 | [5] 0.00403 | [7] 0.322 | [8] 0.167 | [10] 0.553
inactive: [1] 1.08 | [6] 0.812 | [9] 0.781

CN/C(=N\[N+](=O)[O-])NCc1cnc(Cl)s1
inactive: [1] 0.906 | [2] 0.93 | [3] 1.02 | [4] 1.03 | [5] 1.17 | [6] 1 | [7] 1 | [8] 1.03 | [9] 0.979 | [10] 0.988

CCOc1ccccc1OS(=O)(=O)NC(=O)Nc1nc(OC)cc(OC)n1
inactive: [1] 1.02 | [2] 1.05 | [3] 0.972 | [4] 1.05 | [5] 0.901 | [6] 1.01 | [7] 0.993 | [8] 0.967 | [9] 1.13 | [10] 1.03

CC(C)N(C)S(=O)(=O)NC(=O)c1cc(-n2c(=O)cc(C(F)(F)F)n(C)c2=O)c(F)cc1Cl
inactive: [1] 0.916 | [2] 1.02 | [3] 0.989 | [4] 1 | [5] 1.09 | [6] 0.951 | [7] 0.94 | [8] 1 | [9] 0.976 | [10] 1.04

Cc1cc(Cl)ccc1OCC(=O)O
inactive: [1] 1.02 | [2] 0.996 | [3] 1.01 | [4] 0.933 | [5] 0.945 | [6] 1.02 | [7] 1 | [8] 1.1 | [9] 0.967 | [10] 1.04
